What follows are compounds tested on Fam108b (assay: Fam108b inhibition by ABPP, late-stage follow-up, biochemical, gel-based ABPP, recombinant soluble Fam108b, HTS hits, complex proteome (AID 588651;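 further: Fam108b spiked into mouse brain membrane proteome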)). Conditions: FP-rhodamine labeling in proteome, at 20 µM, active compounds read high; in the data active means inhibition above about 65%; inactive means the rest.

inhibition, inactive:
Brc1ccc(-c2csc(Nc3nc(-c4ccc(Br)cc4)cs3)n2)cc1 50%, O=C1C(Cl)=C(N2CCC(C(=O)O)CC2)C(=O)c2ccccc21 0%, O=C(O)CCCNc1cc(N2CCN(C(=O)c3ccco3)CC2)c2noc3c2c1C(=O)c1ccccc1-3 40%, O=C(Nc1ccc2[nH]c(=S)sc2c1)Nc1ccccc1F 20%

Source: PubChem BioAssay AID588651 (The Scripps Research Institute Molecular Screening Center, 2011)
